# Data: PubChem BioAssay AID2427 (National Center for Advancing Translational Sciences (NCATS), 2010)
# Active and inactive are the calls of the source.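 Rule for the calls: active = melting temperature shift above 3 C; inconclusive = shift above 1 C but not above 3 C; inactive = the rest.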
# Target: 15-hydroxyprostaglandin dehydrogenase [NAD(+)] (Homo sapiens) (UniProt P15428)
# Test: Thermal Shift Assay for Inhibitors of HPGD (15-Hydroxyprostaglandin Dehydrogenase)
# Conditions: Recombinant HPGD thermal shift, SYPRO orange DSF, at 250 µM, stronger effect = higher value
# Procedure: Assay Overview: Human 15-Hydroxyprostaglandin dehydrogenase (HPGD) catalyzes the inactivation of prostaglandin E2, and plays a major role in cancer biology by antagonizing the oncogenic potential of cyclooxygenase type 2 (COX2). Studies to assess the stability of human 15-PGDH in presence of compounds was performed as described (Niesen et al., 2007) with variations. References 1. Myung SJ, Rerko RM, Yan M, Platzer P, Guda K, Dotson A, Lawrence E, Dannenberg AJ, Lovgren AK, Luo G, Pretlow TP, Newman RA, Willis J, Dawson D, Markowitz SD. 15-Hydroxyprostaglandin dehydrogenase is an in vivo suppressor of colon tumorigenesis. Proc Natl Acad Sci U S A. 2006 Aug 8;103(32):12098-102. 2. Yan M, Rerko RM, Platzer P, Dawson D, Willis J, Tong M, Lawrence E, Lutterbaugh J, Lu S, Willson JK, Luo G, Hensold J, Tai HH, Wilson K, Markowitz SD. 15-Hydroxyprostaglandin dehydrogenase, a COX-2 oncogene antagonist, is a TGF-beta-induced suppressor of human gastrointestinal cancers. Proc Natl Acad Sci U S A. 2004 Dec 14;101(50):17468-73. 3. […]
# HPGD was diluted to a final assay concentration of 1 uM in 100 mM Tris buffer, pH 8.0, containing 0.01% Tween-20 and 1:1000 SYPRO orange dye. […] Heat denaturation curves were recorded using a RT-PCR instrument (Mx3005p, Agilent) applying a temperature gradient of 2 degree C/min. […]
# Sequence of 15-hydroxyprostaglandin dehydrogenase [NAD(+)] (Homo sapiens) (P15428 whole entry, looked up): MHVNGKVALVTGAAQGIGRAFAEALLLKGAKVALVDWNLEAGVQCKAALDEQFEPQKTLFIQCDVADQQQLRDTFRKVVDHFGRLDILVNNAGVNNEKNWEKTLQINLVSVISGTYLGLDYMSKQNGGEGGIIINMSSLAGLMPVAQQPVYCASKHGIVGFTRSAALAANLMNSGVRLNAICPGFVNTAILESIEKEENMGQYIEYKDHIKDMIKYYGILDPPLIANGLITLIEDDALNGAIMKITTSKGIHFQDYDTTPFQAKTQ
smiles,measurement,setting,value
O=P1(Nc2ccc(F)cc2)COc2ccccc2OC1,thermal shift (delta Tm),,0.5 C (inactive)
same,thermal shift (delta Tm),measured here: delta Tm with NADH cofactor,3.3 C
